Reference: the supplement of paper PMC10849652
Targets with a hit are over-represented here; the source holds about 8,800 in all. About 0.5% of all pairs of compound and target were hits. Unmarked numbers belong to inactive results.

Legend:
Experiment in all cases: log2 fold change, soluble protein after heating vs DMSO (PISA); higher = thermal stabilisation; K562 lysate, 10 uM; active = over 0.2 and 3.5 SD of the protein, either way, in both replicates (recomputed)
[1] = compound: CN1CC[C@H](c2c(O)cc(O)c3c(=O)cc(-c4ccccc4Cl)oc23)[C@H](O)C1 [alvocidib]
Method in brief: (§1)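 The values are log-two fold changes in thermal stability compared with solvent controls and come from duplicates. They were obtained by TMTpro 16plex LC-MS/MS, with channel sums equalised, on the supernatant after 21,000xg for 90 min. That supernatant came from crude K562 extract at 1 mg/mL protein treated with 10 μM compound for 30 min, heated for 3 min across 48°C-58°C, pooled and brought to 0.5% NP-40 at 4°C.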

[2] = compound: CN1CCc2c(c3ccccc3n2Cc2ccc(C(=O)NO)cc2)C1 [Tubastatin A]
Method in brief: as §1

[3] = compound: CNC(=O)C1=CC=CC=C1NC2=NC(=NC=C2Cl)NC3=C(C=C(C=C3)N4CCOCC4)OC
Method in brief: as §1

[4] = compound: CNC(=O)c1ccc(Nc2ncc(C(F)(F)F)c(NCc3nccnc3N(C)S(C)(=O)=O)n2)cc1 [defactinib]
Method in brief: as §1

[5] = compound: CNc1nc(-c2ccc3c(N)n[nH]c3c2)cc(N2C[C@@H](C(=O)NC3CCCCC3)CC[C@H]2C)n1
Method in brief: as §1

[6] = compound: COC(=O)N[C@@H](C)CNc1nccc(-c2cn(C(C)C)nc2-c2cc(Cl)cc(NS(C)(=O)=O)c2F)n1 [encorafenib]
Method in brief: as §1

[7] = compound: COC(=O)[C@H](CCSC)NC(=O)C1=C(C=C(C=C1)NC[C@H](CS)N)C2=CC=CC=C2
Method in brief: as §1

[8] = compound: COc1cc(Nc2ncc3c(n2)-c2ccc(Cl)cc2C(c2c(F)cccc2OC)=NC3)ccc1C(=O)O [alisertib]
Method in brief: as §1

[9] = compound: COc1cc2nc(-c3cc(F)ccc3O)nc(N[C@@H]3CNC[C@H]3C(C)(C)O)c2cc1OC
Method in brief: as §1

[10] = compound: COc1cc2ncnc(Nc3ccc(F)c(Cl)c3)c2cc1OCCCN1CCOCC1 [gefitinib]
Method in brief: as §1

[11] = compound: CS(=O)(=O)CCNCc1ccc(-c2ccc3ncnc(Nc4ccc(OCc5cccc(F)c5)c(Cl)c4)c3c2)o1 [lapatinib]
Method in brief: as §1

[12] = compound: CS(=O)(=O)N1CCN(Cc2cc3nc(-c4cccc5[nH]ncc45)nc(N4CCOCC4)c3s2)CC1 [pictilisib]
Method in brief: as §1

[13] = compound: C[C@@H](Oc1cc(-c2cnn(C3CCNCC3)c2)cnc1N)c1c(Cl)ccc(F)c1Cl [crizotinib]
Method in brief: as §1

[14] = compound: C[C@H](C1=CC=C(C=C1)C(=O)NC2=C3C=CNC3=NC=C2)N
Method in brief: as §1

[15] = compound: C[C@H](Nc1ncnc2nc[nH]c12)c1cc2cccc(Cl)c2c(=O)n1-c1ccccc1 [duvelisib]
Method in brief: as §1

[16] = compound: Cc1cc(Nc2cc(CN3CCOCC3)c3nc(C)c(Cc4ccc(Cl)cc4F)n3n2)n[nH]1 [gandotinib]
Method in brief: as §1

[17] = compound: Cc1cc(Nc2cc(N3CCN(C)CC3)nc(Sc3ccc(NC(=O)C4CC4)cc3)n2)n[nH]1 [tozasertib]
Method in brief: as §1

[18] = compound: Cc1ccc(-n2nc(C(C)(C)C)cc2NC(=O)Nc2ccc(OCCN3CCOCC3)c3ccccc23)cc1 [doramapimod]
Method in brief: as §1

[19] = compound: Cc1ccc(NC(=O)c2ccc(CN3CC[C@H](N(C)C)C3)c(C(F)(F)F)c2)cc1Nc1nccc(-c2cncnc2)n1 [bafetinib]
Method in brief: as §1

[20] = compound: Cc1cccc(CC(=O)N2CCc3c2ccc(-c2cn(C)c4ncnc(N)c24)c3F)n1
Method in brief: as §1

Chain of UniProt Q6EEV4 (Q6EEV4 whole entry, looked up): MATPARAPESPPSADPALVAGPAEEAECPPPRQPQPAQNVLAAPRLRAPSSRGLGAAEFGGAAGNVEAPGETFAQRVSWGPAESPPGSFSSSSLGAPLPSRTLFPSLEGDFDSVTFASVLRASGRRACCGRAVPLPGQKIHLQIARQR
Chain of UniProt Q9BY49 (Q9BY49 whole entry, looked up): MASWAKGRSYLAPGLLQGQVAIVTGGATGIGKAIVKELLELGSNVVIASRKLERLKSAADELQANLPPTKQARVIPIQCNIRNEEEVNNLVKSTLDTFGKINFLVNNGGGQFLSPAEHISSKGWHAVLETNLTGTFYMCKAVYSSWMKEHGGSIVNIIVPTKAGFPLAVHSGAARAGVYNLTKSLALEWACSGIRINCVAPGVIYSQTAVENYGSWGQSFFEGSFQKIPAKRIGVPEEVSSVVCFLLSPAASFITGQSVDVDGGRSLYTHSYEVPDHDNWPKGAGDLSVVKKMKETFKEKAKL
Chain of UniProt Q96LW4 (Q96LW4 whole entry, looked up): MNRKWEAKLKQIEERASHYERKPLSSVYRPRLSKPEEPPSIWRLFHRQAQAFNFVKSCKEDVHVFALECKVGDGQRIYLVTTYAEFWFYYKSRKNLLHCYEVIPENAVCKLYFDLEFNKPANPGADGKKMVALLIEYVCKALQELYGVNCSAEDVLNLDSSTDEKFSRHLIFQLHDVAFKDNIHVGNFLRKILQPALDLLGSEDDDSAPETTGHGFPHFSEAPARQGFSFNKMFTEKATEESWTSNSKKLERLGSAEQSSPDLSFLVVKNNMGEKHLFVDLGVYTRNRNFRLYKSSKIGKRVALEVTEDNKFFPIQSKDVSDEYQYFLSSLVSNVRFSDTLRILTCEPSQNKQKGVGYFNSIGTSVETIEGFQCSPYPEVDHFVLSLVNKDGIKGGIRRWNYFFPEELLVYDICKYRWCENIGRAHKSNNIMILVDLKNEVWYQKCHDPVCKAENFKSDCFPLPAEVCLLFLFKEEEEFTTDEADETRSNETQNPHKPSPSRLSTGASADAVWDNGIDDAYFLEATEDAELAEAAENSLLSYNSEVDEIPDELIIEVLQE
Chain of UniProt O60927 (O60927 whole entry, looked up): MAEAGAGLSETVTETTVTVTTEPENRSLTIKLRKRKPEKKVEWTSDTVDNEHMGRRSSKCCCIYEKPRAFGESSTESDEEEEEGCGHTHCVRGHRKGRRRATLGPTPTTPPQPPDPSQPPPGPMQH
Chain of UniProt P13861 (P13861 whole entry, looked up): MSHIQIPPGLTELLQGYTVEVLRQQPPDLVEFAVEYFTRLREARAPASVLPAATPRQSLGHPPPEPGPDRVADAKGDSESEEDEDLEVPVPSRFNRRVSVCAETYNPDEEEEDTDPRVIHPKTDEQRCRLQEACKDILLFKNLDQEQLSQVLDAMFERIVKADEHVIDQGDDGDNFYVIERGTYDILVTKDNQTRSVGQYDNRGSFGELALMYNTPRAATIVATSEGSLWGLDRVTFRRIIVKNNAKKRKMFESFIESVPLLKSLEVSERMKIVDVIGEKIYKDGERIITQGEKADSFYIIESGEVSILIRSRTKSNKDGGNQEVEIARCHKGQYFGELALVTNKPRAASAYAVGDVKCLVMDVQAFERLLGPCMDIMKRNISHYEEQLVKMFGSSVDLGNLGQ
Chain of UniProt Q13362 (Q13362 whole entry, looked up): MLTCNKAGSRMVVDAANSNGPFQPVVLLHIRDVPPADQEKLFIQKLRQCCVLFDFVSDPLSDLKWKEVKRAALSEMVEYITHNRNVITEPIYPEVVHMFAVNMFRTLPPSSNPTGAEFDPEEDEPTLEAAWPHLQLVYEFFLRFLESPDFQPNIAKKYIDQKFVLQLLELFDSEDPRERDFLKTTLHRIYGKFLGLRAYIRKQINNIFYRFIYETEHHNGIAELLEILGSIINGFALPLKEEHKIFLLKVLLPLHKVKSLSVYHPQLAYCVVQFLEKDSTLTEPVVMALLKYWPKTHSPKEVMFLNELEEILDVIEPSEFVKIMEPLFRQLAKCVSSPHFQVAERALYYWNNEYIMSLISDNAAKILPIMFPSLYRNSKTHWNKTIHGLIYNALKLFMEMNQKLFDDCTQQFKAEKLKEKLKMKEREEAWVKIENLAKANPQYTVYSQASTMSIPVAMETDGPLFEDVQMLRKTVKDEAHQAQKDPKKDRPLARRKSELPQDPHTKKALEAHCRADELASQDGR
Chain of UniProt O94806 (O94806 whole entry, looked up): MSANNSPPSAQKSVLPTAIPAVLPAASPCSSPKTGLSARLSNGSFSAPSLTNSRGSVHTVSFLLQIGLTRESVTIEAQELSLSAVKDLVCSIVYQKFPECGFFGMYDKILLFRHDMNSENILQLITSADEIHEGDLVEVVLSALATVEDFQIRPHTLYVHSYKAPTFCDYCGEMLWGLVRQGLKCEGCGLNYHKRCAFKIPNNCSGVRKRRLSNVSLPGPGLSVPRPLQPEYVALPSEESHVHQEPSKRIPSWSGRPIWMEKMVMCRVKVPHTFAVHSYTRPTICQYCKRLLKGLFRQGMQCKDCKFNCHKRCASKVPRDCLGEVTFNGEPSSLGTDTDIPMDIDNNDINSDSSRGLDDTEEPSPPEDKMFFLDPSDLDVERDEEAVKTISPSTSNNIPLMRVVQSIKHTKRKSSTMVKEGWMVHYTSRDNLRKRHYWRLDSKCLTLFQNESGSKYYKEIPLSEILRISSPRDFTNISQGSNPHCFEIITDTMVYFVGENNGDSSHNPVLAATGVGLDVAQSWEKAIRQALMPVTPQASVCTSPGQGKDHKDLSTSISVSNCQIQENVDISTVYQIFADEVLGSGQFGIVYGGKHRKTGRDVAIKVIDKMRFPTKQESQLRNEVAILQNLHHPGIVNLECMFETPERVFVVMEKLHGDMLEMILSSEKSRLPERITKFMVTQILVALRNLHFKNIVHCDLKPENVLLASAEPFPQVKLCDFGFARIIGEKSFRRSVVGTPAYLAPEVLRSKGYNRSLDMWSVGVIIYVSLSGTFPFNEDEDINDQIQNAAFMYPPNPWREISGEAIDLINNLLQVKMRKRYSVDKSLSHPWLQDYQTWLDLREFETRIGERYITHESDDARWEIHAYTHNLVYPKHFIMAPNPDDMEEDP
Chain of UniProt Q14289 (Q14289 whole entry, looked up): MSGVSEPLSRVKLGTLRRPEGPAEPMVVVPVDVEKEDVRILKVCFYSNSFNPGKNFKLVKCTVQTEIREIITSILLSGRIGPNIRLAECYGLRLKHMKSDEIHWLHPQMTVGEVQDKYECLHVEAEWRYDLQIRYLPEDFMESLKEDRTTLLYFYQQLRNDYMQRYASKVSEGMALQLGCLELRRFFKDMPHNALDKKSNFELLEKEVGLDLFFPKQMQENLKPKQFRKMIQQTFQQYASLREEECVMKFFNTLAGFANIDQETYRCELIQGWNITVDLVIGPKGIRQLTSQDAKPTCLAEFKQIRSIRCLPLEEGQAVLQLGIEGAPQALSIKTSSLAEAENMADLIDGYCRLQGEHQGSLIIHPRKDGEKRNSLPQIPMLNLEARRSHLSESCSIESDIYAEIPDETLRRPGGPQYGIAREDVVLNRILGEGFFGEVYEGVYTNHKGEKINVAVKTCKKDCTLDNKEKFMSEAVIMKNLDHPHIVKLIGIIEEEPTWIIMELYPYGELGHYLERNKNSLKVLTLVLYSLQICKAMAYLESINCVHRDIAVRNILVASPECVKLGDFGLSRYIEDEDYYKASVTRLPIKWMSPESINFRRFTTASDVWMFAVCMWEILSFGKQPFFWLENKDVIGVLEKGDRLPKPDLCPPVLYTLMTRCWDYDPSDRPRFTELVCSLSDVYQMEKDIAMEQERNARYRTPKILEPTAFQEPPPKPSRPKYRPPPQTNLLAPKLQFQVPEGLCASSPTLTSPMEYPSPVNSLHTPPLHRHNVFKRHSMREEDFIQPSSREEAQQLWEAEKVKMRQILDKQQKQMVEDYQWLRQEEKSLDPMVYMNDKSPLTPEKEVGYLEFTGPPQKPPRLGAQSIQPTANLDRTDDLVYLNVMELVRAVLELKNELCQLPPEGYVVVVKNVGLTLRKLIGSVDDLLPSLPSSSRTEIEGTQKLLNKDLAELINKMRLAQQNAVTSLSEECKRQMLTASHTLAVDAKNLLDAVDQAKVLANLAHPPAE
Chain of UniProt Q03393 (Q03393 whole entry, looked up): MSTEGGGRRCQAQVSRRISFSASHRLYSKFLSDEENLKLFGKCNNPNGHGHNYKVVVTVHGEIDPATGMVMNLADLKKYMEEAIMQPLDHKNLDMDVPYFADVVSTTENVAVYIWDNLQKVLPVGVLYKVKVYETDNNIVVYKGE
Chain of UniProt O95336 (O95336 whole entry, looked up): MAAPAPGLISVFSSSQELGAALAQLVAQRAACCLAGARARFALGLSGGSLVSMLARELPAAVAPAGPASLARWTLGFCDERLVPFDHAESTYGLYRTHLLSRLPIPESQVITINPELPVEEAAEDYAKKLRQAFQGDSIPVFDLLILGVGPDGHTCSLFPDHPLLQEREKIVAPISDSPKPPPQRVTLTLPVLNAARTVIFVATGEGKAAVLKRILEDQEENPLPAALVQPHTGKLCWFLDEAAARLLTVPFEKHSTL
Chain of UniProt Q9BSG0 (Q9BSG0 whole entry, looked up): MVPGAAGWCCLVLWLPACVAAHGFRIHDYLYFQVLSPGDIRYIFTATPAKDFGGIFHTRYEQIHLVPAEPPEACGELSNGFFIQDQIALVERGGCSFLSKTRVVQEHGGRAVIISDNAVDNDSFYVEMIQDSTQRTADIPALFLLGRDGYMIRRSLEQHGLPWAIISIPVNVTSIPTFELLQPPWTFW
Chain of UniProt P06454 (P06454 whole entry, looked up): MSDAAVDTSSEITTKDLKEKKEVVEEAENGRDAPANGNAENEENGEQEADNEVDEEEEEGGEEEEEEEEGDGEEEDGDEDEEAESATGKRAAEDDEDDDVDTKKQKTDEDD
Chain of UniProt O14668 (O14668 whole entry, looked up): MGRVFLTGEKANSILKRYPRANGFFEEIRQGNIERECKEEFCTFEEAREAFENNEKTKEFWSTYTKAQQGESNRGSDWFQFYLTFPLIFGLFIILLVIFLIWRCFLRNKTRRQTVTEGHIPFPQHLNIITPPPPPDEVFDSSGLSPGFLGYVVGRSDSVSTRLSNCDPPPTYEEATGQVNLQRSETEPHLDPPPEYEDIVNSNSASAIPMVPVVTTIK

Target | log2 fold change [1] | log2 fold change [2] | log2 fold change [3] | log2 fold change [4] | log2 fold change [5] | log2 fold change [6] | log2 fold change [7] | log2 fold change [8] | log2 fold change [9] | log2 fold change [10] | log2 fold change [11] | log2 fold change [12] | log2 fold change [13] | log2 fold change [14] | log2 fold change [15] | log2 fold change [16] | log2 fold change [17] | log2 fold change [18] | log2 fold change [19] | log2 fold change [20]
PGLS (UniProt O95336) | 0.177 | 0.09 | 0.061 | 0.231 | 0.016 | 0.017 | 0.019 | 0.03 | -0.087 | -0.163 | 0.068 | 0.011 | 0 | 0.206 | 0.033 | -0.084 | 0.008 | 0.004 | -0.031 | -0.14
PRKAR2A (UniProt P13861) | -0.028 | -0.019 | -0.176 | -0.085 | -0.017 | 0.037 | 0.142 | 0.002 | -0.062 | 0.024 | 0.036 | -0.094 | 0.013 | 0.006 | -0.025 | -0.232 (active) | 0.015 | 0.036 | -0.026 | 0.031
PRKDC (UniProt P78527) | -0.06 | -0.114 | -0.002 | 0.033 | -0.03 | -0.022 | -0.035 | 0.012 | -0.003 | – | -0.032 | 0.155 | -0.026 | -0.088 | 0.298 | 0.132 | -0.03 | -0.038 | -0.146 | -0.074
PTS (UniProt Q03393) | -0.055 | -0.007 | 0.043 | -0.059 | 0.015 | 0.1 | -0.022 | -0.009 | 0.016 | 0.121 | -0.018 | 0.008 | 0.051 | -0.024 | 0.051 | -0.039 | 0.031 | -0.069 | 0 | 0.05
PWP2 (UniProt Q15269) | -0.014 | -0.073 | 0.027 | 0.042 | 0.061 | 0.035 | -0.033 | 0.004 | -0.007 | -0.057 | -0.017 | -0.012 | 0.001 | -0.016 | 0.005 | -0.075 | -0.013 | -0.017 | -0.023 | 0.029
PRADC1 (UniProt Q9BSG0) | -0.141 | 0.04 | -0.126 | – | 0.059 | – | – | 0.109 | 0.212 | -0.071 | -0.088 | 0.091 | 0.075 | 0.166 | -0.069 | -0.002 | – | -0.041 | -0.149 | -0.087
PTK2B (UniProt Q14289) | – | -0.071 | 0.401 (active) | 0.315 | -0.063 | -0.048 | -0.007 | 0.093 | 0.103 | -0.056 | -0.075 | -0.043 | – | -0.026 | -0.034 | 0.385 (active) | 0.019 | – | 0.098 | -0.05
PPP2CA (UniProt E7ESG8) | – | – | – | – | – | – | – | 0.139 | – | -0.034 | – | – | – | – | – | – | – | – | – | –
PRRG1 (UniProt O14668) | – | -0.032 | – | – | – | – | – | – | – | – | – | – | – | – | – | – | – | – | – | –
PHOSPHO2 (UniProt C9JD35) | – | – | – | – | – | 0.018 | -0.36 | – | – | – | – | – | 0.02 | – | – | – | 0.234 | -0.084 | – | –
PRIMPOL (UniProt Q96LW4) | – | -0.159 | 0.036 | 0.076 | 0.071 | 0.055 | -0.37 | -0.113 | – | 0.045 | – | 0.02 | -0.097 | – | 0.003 | – | -0.031 | 0.014 | -0.225 | –
PLXND1 (UniProt Q9Y4D7) | – | 0.111 | 0.015 | – | -0.123 | – | – | 0.046 | – | 0.313 | – | 0.018 | 0.067 | – | -0.031 | – | – | 0.171 | -0.461 (active) | –
PPP2R5C isoform 2 (UniProt Q13362) | -0.004 | 0.044 | -0.028 | -0.024 | 0.001 | – | – | 0.058 | – | -0.062 | – | 0.151 | 0.234 | -0.021 | -0.064 | 0.026 | – | -0.043 | 0.103 | -0.005
PECR (UniProt Q9BY49) | – | – | – | – | – | 0.101 | -0.184 | – | – | – | – | – | – | – | – | – | -0.053 | – | – | –
PTK2 isoform 2 (UniProt Q05397) | – | – | 0.003 | – | 0.018 | -0.058 | -0.129 | – | 0.053 | – | 0.049 | 0.067 | – | – | 0.298 | – | 0.125 | – | -0.087 | –
POLR2M (UniProt Q6EEV4) | 0.085 | – | 0.075 | 0.125 | 0.108 | -0.001 | -0.081 | – | 0.038 | – | 0.047 | -0.07 | -0.064 | 0.026 | -0.049 | -0.154 | 0.055 | -0.041 | -0.116 | 0.046
PHC1 (UniProt P78364) | – | – | – | 0.005 | 0.184 | 0.059 | -0.062 | -0.017 | – | -0.101 | – | -0.025 | 0.063 | – | -0.025 | – | 0.022 | -0.254 | 0 | –
POLR2F (UniProt U3KPV3) | – | – | – | – | -0.059 | 0.177 | -0.182 | – | – | – | – | – | – | – | 0.012 | – | 0.109 | – | – | –
PRKD3 (UniProt O94806) | -0.308 | -0.014 | -0.066 | 0.059 | – | 0.077 | 0.233 | 0.139 | 0.087 | -0.051 | 0.031 | 0.019 | -0.199 | -0.643 (active) | – | 0.423 | 0.092 | -0.075 | -0.086 | 0.46
PCBP2 (UniProt F8W0G4) | – | -0.009 | 0.01 | 0.044 | 0.033 | 0.125 | -0.006 | 0.192 | – | 0.028 | – | 0.087 | – | – | 0.358 | – | -0.069 | – | -0.223 | –
PTMA isoform 2 (UniProt P06454) | – | – | – | – | – | – | – | – | – | – | – | -0.053 | – | – | – | – | – | – | -0.02 | –
PICALM (UniProt H0YCY1) | – | – | -0.018 | – | – | – | – | – | – | – | – | – | – | – | – | – | – | – | – | –
PPP1R11 (UniProt O60927) | 0.048 | 0.077 | 0.011 | – | -0.001 | 0.051 | -0.027 | -0.081 | -0.041 | -0.09 | 0.01 | -0.016 | -0.069 | 0.153 | -0.054 | -0.048 | 0.022 | -0.022 | 0.099 | -0.071
